Records with an inconclusive call do not appear. Activity calls are given as the source filed them. Calls come from the whole dose curve; as a rule, active = well fitted curve in the direction sought with a large enough effect; inconclusive = small, poorly fitted or top-dose-only effect, or another doubt; inactive = no such curve, though single readings can be large; an effect the other way counts as inactive or inconclusive.
Columns and labels:
[1] = system: UISO; assay: qHTS assay to identify novel small-molecules to repurpose for Merkel cell carcinoma treatment (AID 1296009); details: MCC and control cell lines, CellTiter-Glo viability, 72 h; series mostly up to 46 µM; note: nearly all actives have a fitted effect of over 60% in size
Method in brief: (§1)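 Viability readout: ATP luminescence (CellTiter-Glo) after 72 hr drug exposure at 37 degree celsius. Dose-response format was 8 points for NPC and 11 points for MIPE; data normalized to in-plate controls.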

[2] = system: WaGa; assay: as above; details: MCC and control cell lines, CellTiter-Glo viability, 72 h; series mostly up to 46 µM
Method in brief: as §1

[3] = system: C33A; assay: Primary qHTS to identify gynecologic anti-cancer compounds using libraries of approved drugs and bioactive compounds (AID 1345084); details: Gynecologic cancer cell panel viability, ATPlite luminescence, 48 h; series mostly up to 57.5 µM; note: nearly all actives have a fitted effect of over 55% in size
Method in brief: (§2)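 Cells, 1,000 per well, plated 16 h, then exposed 48 h at 37 C to compounds. Viability by ATPlite luminescence after 15 min at room temperature.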

[4] = system: CAOV3; assay: as above; details: Gynecologic cancer cell panel viability, ATPlite luminescence, 48 h; series mostly up to 57.5 µM
Method in brief: as §2

[5] = system: CASKI; assay: as above; details: Gynecologic cancer cell panel viability, ATPlite luminescence, 48 h; series mostly up to 57.5 µM
Method in brief: as §2

[6] = system: Es-2; assay: as above; details: Gynecologic cancer cell panel viability, ATPlite luminescence, 48 h; series mostly up to 57.5 µM
Method in brief: as §2

[7] = system: HeLa; assay: as above; details: Gynecologic cancer cell panel viability, ATPlite luminescence, 48 h; series mostly up to 57.5 µM
Method in brief: as §2

[8] = system: Hek293T; assay: as above; details: Gynecologic cancer cell panel viability, ATPlite luminescence, 48 h, control line for the selectivity index; series mostly up to 57.5 µM
Method in brief: as §2

[9] = system: JEG-3; assay: as above; details: Gynecologic cancer cell panel viability, ATPlite luminescence, 48 h; series mostly up to 57.5 µM
Method in brief: as §2

Measured: Potency

CC(C)(C)C(O)/C=C/c1ccc2c(c1)OCO2 (stereo unspecified)
inactive: all assays above

CCOc1c(N2CCOCC2)cnn(C)c1=O
inactive: all assays above

CCC(=O)O[C@]1(C(=O)COC)[C@@H](C)C[C@H]2[C@@H]3CCC4=CC(=O)C=C[C@]4(C)C3(F)[C@@H](O)C[C@@]21C (stereo partly specified)
inactive: all assays above

CC(=O)[C@H]1CC[C@H]2[C@@H]3C=CC4=CC(=O)CC[C@@]4(C)[C@@H]3CC[C@]12C
inactive: all assays above

C=CC[N+]1([C@H]2C[C@H]3[C@@H]4CC[C@H]5C[C@H](OC(C)=O)[C@@H](N6CCCCC6)C[C@]5(C)[C@H]4CC[C@]3(C)[C@H]2OC(=O)CC)CCCCC1
inactive: all assays above

CNC(=O)c1c(I)c(NC(C)=O)c(I)c(C(=O)O)c1I
inactive: all assays above

C[C@@H]1CCC[C@H](C)N1CCCC(O)(c1ccccc1)c1ccccn1 (stereo partly specified)
inactive: all assays above

CN1Cc2cc(C(=O)N3CCC(C4CCNCC4)CC3)ccc2N[C@@H](CC(=O)O)C1=O
inactive: all assays above

CCCCC(=O)OCC(=O)[C@H]1[C@H](C)C[C@H]2[C@@H]3C[C@H](F)C4=CC(=O)C=C[C@]4(C)[C@@]3(F)[C@@H](O)C[C@@]21C
inactive: all assays above

NCC(=O)O
inactive: all assays above

CCOC(=O)[C@H](CCc1ccccc1)N[C@@H](C)C(=O)N(CC(=O)O)C1Cc2ccccc2C1
inactive: all assays above

Cc1ccccc1N1CCN(CCc2nnc3n2CCCC3)CC1
inactive: all assays above

C=CCOc1cc(Cl)ccc1C(=O)NCCN(CC)CC
inactive: all assays above

C[C@@]12CCC[C@H]1[C@@H]1CC[C@H]3C[C@@H](O)CC[C@]3(C)[C@H]1CC2
inactive: all assays above

Source: PubChem BioAssay (NCATS)
